Records with an inconclusive call do not appear. The source made the active and inactive calls. Calls follow the shape of the dose curve; as a rule, active = well fitted curve in the direction sought with a large enough effect; inconclusive = small, poorly fitted or top-dose-only effect, or another doubt; inactive = no such curve, though single readings can be large; an effect the other way counts as inactive or inconclusive.

In one test the test system is Es-2. The experiment in a line: Primary qHTS to identify gynecologic anti-cancer compounds using libraries of approved drugs and bioactive compounds (AID 1345084). Also: nearly all actives have a fitted effect of over 55% in size. Also: potency is read from the fitted curve at half-maximal effect. The conditions noted are these: Gynecologic cancer cell panel viability, ATPlite luminescence, 48 h; series mostly up to 57.5 µM. The method in brief:
(§1)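 Five-concentration response, 48 h; readout is ATP-driven luciferase luminescence.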

The next test concerns HeLa. The description is as above. To be noted: Gynecologic cancer cell panel viability, ATPlite luminescence, 48 h; series mostly up to 57.5 µM. The method in brief:
as §1
For orientation: ATP-based viability assays read luminescence as a measure of living cells.

The next test deals with Hek293T. The test is described as above. To be noted: Gynecologic cancer cell panel viability, ATPlite luminescence, 48 h, control line for the selectivity index; series mostly up to 57.5 µM. The procedure, abridged: as §1
The subject of another test is JEG-3. The test is described as above. To be noted: Gynecologic cancer cell panel viability, ATPlite luminescence, 48 h; series mostly up to 57.5 µM. The method in brief: as §1
In a further test the test system is PA-1. The test is described as above. The conditions noted are these: Gynecologic cancer cell panel viability, ATPlite luminescence, 48 h; series mostly up to 57.5 µM. The procedure, abridged:
as §1

In the next test the test system is Tov-21-G. The description is as above. To be noted: Gynecologic cancer cell panel viability, ATPlite luminescence, 48 h; series mostly up to 57.5 µM. The procedure, abridged: as §1
A further test has as its system Tov112D. Described as above. The conditions noted are these: Gynecologic cancer cell panel viability, ATPlite luminescence, 48 h; series mostly up to 57.5 µM. The method in brief: as §1
In a further test the test system is OV90. The test is described as above. To be noted: Gynecologic cancer cell panel viability, ATPlite luminescence, 48 h; series mostly up to 57.5 µM. The method in brief: as §1
The next test concerns SKOV3. The description is as above. To be noted: Gynecologic cancer cell panel viability, ATPlite luminescence, 48 h; series mostly up to 57.5 µM. The method in brief: as §1
A short description of test [1]: Drug repurposing screens with cells derived from glioblastoma tumor samples (AID 1345199). Also: nearly all actives have a fitted effect of over 40% in size. The conditions noted are these: GBM patient neurospheres viability, ATP luminescence, 48 h; Potency: tumour line A; series mostly up to 46.1 µM. The method in brief: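 Four patient lines of CD133+ GBM neurospheres were screened at several concentrations; hits were retested in those lines plus three slower-growing GBM lines, using 48-hour treatment and ATP-based viability.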

On to `CCc1nc(-c2cccc(C)c2)c(-c2ccnc(NC(=O)c3ccccc3)c2)s1`, for which the Potency result with Es-2, in the test on HeLa, with Hek293T, with JEG-3, with PA-1 and in the test on Tov-21-G was “inactive” in each case. The Potency entry in the test with Tov112D was “inactive”.
Turning to `CCC[C@H]1C[C@H](C(=O)N[C@@H]([C@@H]2O[C@@H](SC)[C@@H](O)[C@@H](O)[C@@H]2O)[C@H](C)Cl)N(C)C1`, the Potency result in the test with Es-2, with HeLa, with Hek293T, with JEG-3, with OV90 and in the test with PA-1 was “inactive” throughout. Further, the Potency result in the test on Tov112D was “inactive”.
For `CCCCC(=O)O[C@]1(C(=O)CO)[C@@H](C)C[C@H]2[C@@H]3CCC4=CC(=O)C=C[C@]4(C)[C@@]3(F)[C@@H](O)C[C@@]21C`, the Potency entry in the test with Es-2, in the test on HeLa, in the test on Hek293T, with JEG-3, in the test on OV90 and in the test on PA-1 was “inactive” throughout. Moreover, the Potency result with Tov-21-G and in the test on Tov112D was “inactive” in each case.
For the molecule `CC(O)(C#Cc1ccc2c(c1)N(c1nc(N)ncc1Cl)CC2)c1nccs1` (centres undefined), the Potency entry in the test with Es-2, with HeLa, in the test with Hek293T, in the test on JEG-3, in the test with OV90 and in the test on PA-1 was “inactive” each time. Besides, the Potency entry in the test with SKOV3, in the test on Tov-21-G and with Tov112D was “inactive” throughout.
As for `N[C@H]1CN(c2c(F)cc3c(=O)c(C(=O)O)cn(C4C[C@@H]4F)c3c2Cl)CC12CC2` (some centres undefined), the Potency entry in the test on Es-2, with HeLa, in the test with Hek293T, in the test on JEG-3, in the test on OV90 and in the test on PA-1 was “inactive” throughout. In addition, the Potency entry (with SKOV3; in the test on Tov-21-G; with Tov112D; in test [1]) was “inactive” in each case.
As to `Cc1coc2c1C(=O)C(=O)c1c-2ccc2c(C)cccc12`, the Potency result with Es-2, with HeLa, in the test on Hek293T, with OV90 and in the test on Tov-21-G was “inactive” each time.
In the case of `Cc1cn([C@@H]2O[C@H](CO)[C@@H](O)[C@H]2F)c(=O)[nH]c1=O`, the Potency entry in the test with Es-2, with HeLa, in the test on Hek293T, with JEG-3, with OV90 and in the test with PA-1 was “inactive” in each case. Besides, the Potency entry in the test with SKOV3, in the test on Tov-21-G and with Tov112D was “inactive” in each case.
For `CCc1ccc(C(=O)Nc2cc(CN3CCN(C)CC3)cc(C(F)(F)F)c2)cc1C#Cc1cnc2ccnn2c1`, the Potency entry in the test on OV90 was “inactive”.
With `COc1cc(CCc2cc(NC(=O)c3ccc(N4C[C@@H](C)N[C@@H](C)C4)cc3)n[nH]2)cc(OC)c1`, the Potency in the test on HeLa is 25.1 µM (active); with PA-1, 20 µM (active). Moreover, the Potency entry in the test on Hek293T and in the test with JEG-3 was “inactive” each time.
Turning to `c1cncc(CN2CCC(n3ncc4c(N5CCOCC5)nc(-c5ccc6[nH]ccc6c5)nc43)CC2)c1`, the Potency is 11.2 µM (active) in the test with Hek293T; 22.4 µM (active) with OV90; 17.8 µM (active) with PA-1; 10 µM (active) in the test on SKOV3; 12.6 µM (active) with Tov-21-G; 28.2 µM (active) in the test with Tov112D.
Regarding `CCCCOc1ccc(C(=O)Nc2ccc(F)cc2F)cc1`, the Potency entry with Es-2, with HeLa, with JEG-3, in the test on OV90, in the test with PA-1 and with Tov-21-G was “inactive” in each case. In addition, the Potency entry in the test on Tov112D is “inactive”.
As to `Cc1cncc2cccc(S(=O)(=O)N3CCCN(C(=O)CN)C[C@@H]3C)c12`, the Potency entry with Es-2, in the test with Hek293T, with JEG-3, in the test on OV90, in the test with PA-1 and in the test with Tov-21-G was “inactive” throughout. Moreover, the Potency result in the test with Tov112D was “inactive”.
As to `Nc1ccn(C[C@@H](CO)OCP(=O)(O)O)c(=O)n1`, the Potency result in test [1] was “inactive”.
With `COC1=C(OC)C(=O)C(CC=C(C)CCC=C(C)CCC=C(C)CCC=C(C)CCC=C(C)CCC=C(C)CCC=C(C)CCC=C(C)CCC=C(C)CCC=C(C)C)=C(C)C1=O`, in [1], the Potency entry is “inactive”.
Still for that read-out and setting: the same measure for `C[C@H]1C[C@H]2[C@@H]3CCC4=CC(=O)C=C[C@]4(C)[C@@H]3C(=O)C[C@]2(C)[C@@]1(O)C(=O)CO`: “inactive”.
As to `Cc1cnc(Nc2ccc(CN3CCOCC3)cc2)nc1Nc1cccc(S(=O)(=O)NC(C)(C)C)c1`, the Potency was 1 µM (active) in the test with HeLa; 17.8 µM (active) in the test on JEG-3; 22.4 µM (active) in the test with OV90; 1.58 µM (active) in the test with PA-1; 7.08 µM (active) in the test on SKOV3; 2.24 µM (active) in the test with Tov-21-G. Besides, the Potency in the test with Tov112D is 5.01 µM (active).
Consider `O=C(O)c1ccc(Nc2ncc3c(n2)-c2ccc(Cl)cc2C(c2c(F)cccc2F)=NC3)cc1`, for which the Potency result in the test on Es-2, in the test with Hek293T, in the test with JEG-3, in the test on OV90, in the test on SKOV3 and with Tov-21-G was “inactive” each time.
Consider `Cc1ccc(-n2[nH]c(C)c(N=Nc3cccc(-c4cccc(C(=O)O)c4)c3O)c2=O)cc1C`, for which the Potency result in the test on HeLa, in the test on JEG-3, in the test with OV90 and with SKOV3 was “inactive” each time. The Potency in the test on PA-1 was 1.58 µM (active).
For the molecule `Oc1cc(-c2nc(-c3ccccc3)[nH]c2-c2ccncc2)ccc1Cl`, the Potency entry in the test on HeLa, with Hek293T, in the test with JEG-3, with PA-1, in the test with SKOV3 and with Tov112D was “inactive” each time. Also, the Potency in the test on Tov-21-G was 17.8 µM (active).
For the molecule `Cc1onc(-c2ccccc2)c1C(=O)N[C@@H]1C(=O)N2[C@@H](C(=O)O)C(C)(C)S[C@@H]12`, the Potency entry in [1] was “inactive”.
Regarding `CC1=C(C(=O)Nc2cc3cn[nH]c3cc2F)C(c2ccc(Cl)cc2F)N=C(c2ccnc(Cl)c2)N1` (centres undefined), the Potency entry in the test with Es-2, in the test with Hek293T, with JEG-3, with OV90, in the test on PA-1 and with SKOV3 was “inactive” each time. Also, the Potency result in the test on Tov-21-G and in the test with Tov112D was “inactive” throughout.
`Cn1cnc2c(F)c(Nc3ccc(Br)cc3F)c(C(=O)NOCCO)cc21`: the Potency result in the test with HeLa, in the test on Hek293T, with JEG-3, with SKOV3 and in the test with Tov112D was “inactive” throughout. Further, in the test with OV90, the Potency was 0.224 µM (active).
For `C[C@@H](Cc1cc2c(c(C(N)=O)c1)N(CCCO)CC2)NCCOc1ccccc1OCC(F)(F)F`, the Potency result in the test on JEG-3 was “inactive”. Further, the Potency with PA-1 is 31.6 µM (active).
As to `FC(F)c1nc2ccccc2n1-c1nc(N2CCOCC2)nc(N2CCOCC2)n1`, the Potency in the test on Es-2 was 14.1 µM (active); with Hek293T, 2.24 µM (active); with PA-1, 2 µM (active); with SKOV3 it was 2.82 µM (active).
Take `CS(=O)(=O)N1CCc2c(-c3cnc(N)nc3)nc(N3CCOCC3)nc21`: the Potency in the test on HeLa is 3.55 µM (active); in the test on Hek293T, 3.55 µM (active); in the test with OV90, 4.47 µM (active); with PA-1, 1.78 µM (active); in the test on SKOV3, 1.26 µM (active).
Regarding `Oc1ccc([C@@H]2Oc3ccc(O)cc3[C@@H]3CCC[C@@H]32)cc1`, the Potency entry with Es-2, in the test on OV90 and in the test on Tov-21-G was “inactive” throughout.
Turning to `CC(C)(N)c1ccc(-c2nc3ccccc3nc2-c2ccccc2)cc1`, the Potency result in the test with HeLa, in the test with Hek293T, in the test with JEG-3, with Tov-21-G and with Tov112D was “inactive” each time.
As for `O=C1c2c(O)cccc2[C@@H]([C@@H]2O[C@H](CO)[C@@H](O)[C@H](O)[C@H]2O)c2cc(CO)cc(O)c21`, the Potency entry in test [1] is “inactive”.
For the molecule `COc1ccc(S(=O)(=O)Nc2cccnc2Nc2ccc(O)cc2)cc1`, the Potency in the test with Es-2 was 2.24 µM (active); with HeLa, 1.78 µM (active); in the test with JEG-3, 2 µM (active); with PA-1 it was 1 µM (active); in the test on SKOV3, 6.31 µM (active); with Tov112D it was 1.78 µM (active).
For the molecule `Cn1cc(-c2ccc3ncc(Cc4ccc5ncccc5c4)n3n2)cn1`, the Potency entry in the test with Hek293T and with OV90 was “inactive” throughout.
As for `O=C(O)C(=O)Nc1cccc(C2=NN=N[N]2)c1`, the Potency entry in test [1] was “inactive”.
Consider `C[C@H]1[C@@H](OC(=O)CCC(=O)O)O[C@@H]2O[C@@]3(C)CC[C@@H]4[C@H](C)CC[C@@H]1[C@@]24OO3`, for which the Potency result with OV90 and in the test on SKOV3 was “inactive” in each case.
Consider `Nc1ccc(C(=O)Nc2cccc(-c3nc(N4CCOCC4)c4oc5ncccc5c4n3)c2)cn1`, for which the Potency with PA-1 is 3.16 µM (active); in the test on SKOV3 it was 15.8 µM (active).
With `CC1(C)[C@H](O[C@H]2O[C@H](C(=O)O)[C@@H](O)[C@H](O)[C@H]2O[C@@H]2O[C@H](C(=O)O)[C@@H](O)[C@H](O)[C@H]2O)CC[C@@]2(C)[C@H]1CC[C@]1(C)[C@H]2C(=O)C=C2[C@H]3C[C@@](C)(C(=O)O)CC[C@]3(C)CC[C@]21C`, the Potency result in test [1] is “inactive”.
Consider `CC(C)c1cc(C(C)C)c(CC(=O)NS(=O)(=O)Oc2c(C(C)C)cccc2C(C)C)c(C(C)C)c1`, for which the Potency entry in the test on Es-2, in the test with JEG-3, with OV90, in the test on SKOV3, in the test with Tov-21-G and with Tov112D was “inactive” throughout.
As for `CCCCCCCCCCCCCCCC(=O)OC[C@@H](NC(=O)C(Cl)Cl)[C@H](O)c1ccc([N+](=O)[O-])cc1`, the Potency result in test [1] was “inactive”.

For the origin of these results see PubChem BioAssay (NCATS).
